DAX1 inh-1: DAX1 (NR0B1) inhibitors, primary screen, cell-based, HEK293, Gal4-DAX1, luciferase luminescence | HEK293 Gal4-DAX1 luciferase reporter | AID 504766, 2011 | 340,000 compounds, 0.99% hits | inhibition, % at 6.75 µM;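 active = inhibition above the mean over all tested compounds plus 3 SD, cut at about 4.2% in these data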;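 also: 0% = DAX1-transfected cells with DMSO and 100% = empty-vector control cells with DMSO; inhibition shows as a rise in luminescence from relieved DAX1 repression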
Target sequence (P51843 207-470 limits assumed): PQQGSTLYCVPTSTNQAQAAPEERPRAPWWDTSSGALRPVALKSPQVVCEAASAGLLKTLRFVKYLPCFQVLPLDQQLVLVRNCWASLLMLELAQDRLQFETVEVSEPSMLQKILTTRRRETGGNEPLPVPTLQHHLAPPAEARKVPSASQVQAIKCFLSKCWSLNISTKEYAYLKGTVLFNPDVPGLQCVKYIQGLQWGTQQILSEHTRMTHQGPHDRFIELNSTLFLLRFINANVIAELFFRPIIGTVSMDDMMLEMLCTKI
ssDAF12 agonist: S. stercoralis DAF-12 nuclear receptor activators, primary screen, cell-based, luminescence, HEK293, GRIP1 co-expression, lit1-tk-luc. Nuclear hormone receptor DAF-12 (Strongyloides stercoralis). HEK293 ssDAF-12/GRIP1 lit1-tk-luc reporter; % of 3 µM dafachronic acid response. activation, % at 6.8 µM. 370,000 compounds, 1% hits. AID 652126, 2013;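 active = activation above the mean over all tested compounds plus 3 SD, cut at about 0.9% in these data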;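 also: 0% = DMSO-only wells and 100% = 3 µM delta7-dafachronic acid wells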
hgDAF12 agonist: H. glycines DAF-12 receptor agonists, primary screen, cell-based, luminescence, HEK293, GAL4 fusion, UAS-luciferase | HEK293 GAL4-hgDAF12 UAS-luciferase reporter, agonist luminescence; normalized to butyrate control | activation, % at 6.8 µM | 370,000 compounds, 1.8% hits | AID 687014, 2013;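 active = activation above a cutoff set at the mean of all screened compounds plus 3 SD, cut at about 10% in these data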;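 also: 0% = DMSO wells and 100% = sodium butyrate wells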
DAX1 inh-2: DAX1 (NR0B1) inhibitors on StAR promoter, primary screen, cell-based, luminescence, SF-1 (NR5A1), full-length DAX-1. HEK293T StAR-luciferase reporter, SF-1/DAX-1 repression relief. inhibition, % at 6.8 µM. 370,000 compounds, 1.1% hits;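 active = inhibition above the mean over all tested compounds plus 3 SD, cut at about 3.6% in these data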;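 also: 0% = DAX-1 cells with DMSO and 100% = cells lacking DAX-1 with DMSO; higher inhibition means more luminescence from relief of DAX-1 repression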
hcDAF12 agonist: H. contortus DAF-12 nuclear receptor activators, primary screen, cell-based, luminescence, HEK293, lit1-tk-luc reporter; HEK293 hcDAF-12 lit1-tk-luc reporter; 0% DMSO, 100% Δ7-dafachronic acid; activation, % at 6.8 µM; 370,000 compounds, 1.4% hits; AID 652067, 2013;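 active = activation above the mean of all tested compounds plus 3 SD, cut at about 5.5% in these data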;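 also: 100% = response to 3 µM Δ7-dafachronic acid high control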
Starred values were filed as active, the others as inactive; x = no result shown. In the library only some 4.1% were active in any assay of this set; here they are far more common.

SMILES	DAX1 inh-1	ssDAF12 agonist	hgDAF12 agonist	DAX1 inh-2	hcDAF12 agonist
COc1ccc(C2CC(c3ccc(F)cc3)n3nc(NC(=O)c4ccco4)nc3N2)cc1 (stereo not drawn)	4.8*	-1	-1	-1	-1
CCN(CC)C(=O)c1cc(-c2ccc(Br)cc2)on1	2	0.9*	11*	2	1
Cc1cc2cc(CCNS(=O)(=O)c3ccc(F)cc3)c(=O)[nH]c2cc1C	-1	0	-1	-1	-2
O=C(NCCc1cccs1)c1cccs1	1	0	11*	3	2
O=C(COC(=O)c1nc(Cl)ccc1Cl)Nc1ncc(Cl)cc1Cl	1	0	-1	1	-1
CNc1nc(Cl)nc2c1ncn2-c1ccccc1	4.6*	-1	4	-1	0
O=c1[nH][nH]c2cc(=O)n(-c3cccc(C(F)(F)F)c3)nc12	0	5.2*	-1	0	-1
CCSc1nnc2nc3[nH]c4c(C)cccc4c3nn12	x	1.5*	6	2	4
O=C(COc1ccccc1)NCC(=O)Nc1ccncc1	-1	-1	11*	0	1
OC(c1ccc(Cl)c(Cl)c1)c1ncc(-c2ccccc2Cl)[nH]1 (stereo not drawn)	x	-1	0	0	1
Cc1cc(C(=O)Nc2nc3c(s2)CCCC3)cs1	-1	0	9	3	6.0*
COc1cc(C)c(NC(=S)Nc2cccc(Cl)c2C)cc1OC	0	-2	-4	0	-1
Cc1c(C(=O)Nc2nccs2)oc2c(Cl)cccc12	2	1.3*	7	1	5
COc1ccc(-c2nnc(-c3cccs3)o2)cc1OC	1	0	12*	3	1
CCC1CCCCN1C(=O)c1cc2c(=O)n3cccc(C)c3nc2s1 (stereo not drawn)	2	x	x	x	x
O=C(c1cc2ccccc2oc1=O)N(Cc1ccco1)C1CCS(=O)(=O)C1 (stereo not drawn)	1	0	13*	1	5
COc1ccc(CCNC(=O)COC(=O)Cc2ccccc2[N+](=O)[O-])cc1	1	0	-6	-3	3
CC(C)[C@H](NC(=O)c1ccccc1Cl)C(=O)OCc1cc(=O)n2cc(Br)ccc2n1	0	-2	0	0	1
S=C(Nc1ccccc1Oc1ccccc1)Nc1cccc(Cl)c1Cl	0	1.0*	0	0	4
CN(C)S(=O)(=O)c1ccc(/C(O)=C2/C(=O)C(=O)N(CCCN3CCOCC3)C2c2ccncc2)cc1 (stereo not drawn)	5.1*	-2	1	1	1
COc1ccc(/C(N)=N/OC(=O)CC2CCCCC2)cc1OC	1	-1	5	-1	-1
Cn1c(N/N=C/c2c[nH]c3ccccc23)nc2ccccc21	1	1	-1	1	5.6*
O=C(CN(Cc1ccccc1)C(=O)c1csnn1)NCc1ccc2c(c1)OCO2	-1	1	3	0	5.8*
Cc1cc(C)nc(N/N=C/c2c[nH]c3ccccc23)n1	1	1	0	0	5
Cc1cc(C)c2[nH]c(O)c(N=NC3=NC(=O)CS3)c2c1	4.3*	0	0	0	-2
SMILES	DAX1 inh-1	ssDAF12 agonist	hgDAF12 agonist	DAX1 inh-2	hcDAF12 agonist
CCCCNC(=O)CO/N=C(\C)c1cc2ccccc2o1	-1	-1	5	1	5
CCCCNC(=O)C[C@@H]1C(=O)N(Cc2ccc(OC)cc2)C2=CCN(C(=O)OC(C)(C)C)C[C@]21C(=O)OCC	x	-1	-1	-1	-2
O=C(NNC(=O)C1CC2CCC1C2)c1sc2ccccc2c1Cl (stereo not drawn)	1	0	13*	2	2
CCC(=O)Nc1ccc2c(c1)ncn2C	-1	-1	2	-1	-1
CCCCCCOc1ccc(C(CC(=O)NC)C(=O)O)cc1 (stereo not drawn)	-2	-1	-1	1	0
COc1ccc(-n2cc(C(=O)c3ccccc3O)cn2)cc1	0	0	11*	4	5
CC(Cl)C(=O)N1CCC(C(=O)NC2CCCc3ccccc32)CC1 (stereo not drawn)	x	-1	-3	0	1
CCOc1ccc(N=C(/C(C(=O)C(=O)N2CCOCC2)=C(\O)c2ccccc2)c2ccccc2)cc1	4	0	12*	2	4
CCC(C)n1c(=S)[nH]c2c(sc3ccc([N+](=O)[O-])cc32)c1=O (stereo not drawn)	0	3.4*	0	0	-1
Cc1c(C(=O)NC(C)c2ccc(-n3ccnc3)cc2)cccc1[N+](=O)[O-] (stereo not drawn)	0	-1	2	1	2
O=c1cc(-c2ccccc2)nc(/C=C/c2ccccc2)[nH]1	5.6*	-1	3	0	0
C[n+]1ccc(/C=C/c2ccccc2O)c2ccccc21	0	-2	-2	0	6.5*
CC(=O)OCC(=O)N1N=C(c2ccc3ccccc3c2)CC1c1ccccc1 (stereo not drawn)	-1	-2	0	0	-2
CCOc1ccc(-c2ccc3nnc(SCC(=O)NCC4CCCO4)n3n2)cc1 (stereo not drawn)	0	-1	2	-1	1
CCOC(=O)c1sc(=NC(=O)c2cc(OC)c(OC)c(OC)c2)n(C)c1C	0	-1	-1	0	0
Cc1cc(F)ccc1C(=O)N1CCC(Oc2cccnc2)CC1	x	0	3	-1	-1
O=C(Nc1cccnc1Cl)c1cccnc1Cl	0	-2	0	0	-1
N/C(Cc1cccc2ccccc12)=N\O	0	0	2	1	5.7*
C=CCNC(=O)c1ccc(CSc2nc3ccccc3s2)cc1	0	0	1	-3	5.7*
COc1ccccc1C(=O)NC1CCCCN(Cc2ccccc2C)C1=O (stereo not drawn)	x	-2	-6	-1	-3
Cc1ccc(/C=c2/sc3n(c2=O)CCCN=3)o1	3	-1	6	1	0
O=C(Nc1nccs1)c1ccc2nccnc2c1	4.6*	-1	10	0	1

Source: PubChem (The Scripps Research Institute Molecular Screening Center)
